Experimental data taken from PubChem BioAssay (EPA / NIEHS).
“And” between values parts separate entries of the source, which are not always exact repeats. Identical values can stand only once. Records with an inconclusive call do not appear. More than one record can exist for a structure, and the calls need not agree. The source made the active and inactive calls. Rule for the calls: active = hit-call score of the fitted dose curve at least 0.9, where 1 is the maximum; inconclusive = response in the unintended direction; inactive = score below 0.9.

Key:
[1] = target: chimpanzee Androgen Receptor (AR), AR (gene 747460) (UniProt O97775); test: NVS_NR_cAR: NovaScreen (NVS) Nuclear Receptor Binding Assay for chimpanzee Androgen Receptor (AR) (AID 2283346);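 note: radioligand displacement from AR measured by scintillation counting in a cell-free assay; a loss of bound radioligand signal versus DMSO counts as binding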
Procedure, shortened: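 Radioligand binding to chimpanzee AR expressed in Sf9/Sf21 cells, cell-free, measured 72 h after dosing by lysate-based scintillation counting. Loss of signal vs DMSO; initial duplicate screen at 25 uM, actives retested in concentration series.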

[2] = target: Estrogen receptor (Homo sapiens) (UniProt P03372); test: OT_ER_ERaERa_1440: Odyssey Thera (OT) 24-hour HEK293T Protein-Complementation Assay for Estrogen Receptor-alpha/-alpha Homodimer (AID 2283349);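 note: hits raise fluorescence above DMSO for agonists and antagonists alike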
Procedure, shortened: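 HEK293T cells stably expressing the human ER alpha ligand-binding domain (aa 310-547) as a homodimer PCA were dosed for 24 hours. Fluorescence intensity was read by laser scanning cytometry, and gain of signal was fitted relative to DMSO vehicle.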

[3] = target: Bile acid receptor (Homo sapiens) (UniProt Q96RI1); test: NVS_NR_hFXR_Antagonist: NovaScreen (NVS) Nuclear Receptor Binding Assay for human Farnesoid X Receptor Antagonism (FXR) (AID 2283350)
Procedure, shortened: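 Cell-free TR-FRET ligand-binding read-out on human FXR (NR1H4) in antagonist mode, measured 1 h after dosing. Primary screen in duplicate at 25 uM, actives retested in concentration series; signal loss scored versus DMSO.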

[4] = target: Estrogen receptor (Homo sapiens) (UniProt P03372); test: OT_ER_ERaERa_0480: Odyssey Thera (OT) 8-hour HEK293T Protein-Complementation Assay for Estrogen Receptor-alpha/-alpha Homodimer (AID 2283351);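 note: rise in fluorescence from reassembled reporter fragments on ERα LBD homodimer in nucleus or whole cell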
Procedure, shortened: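 HEK293T cells stably expressing the human ERα ligand-binding domain (aa 310-547) as a homodimer PCA were dosed with compound for 8 h. Gain of fluorescence intensity versus DMSO vehicle was read by laser scanning cytometry.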

[5] = target: Estrogen receptor beta (Homo sapiens) (UniProt Q92731); test: OT_ER_ERbERb_0480: Odyssey Thera (OT) 8-hour HEK293T Protein-Complementation Assay for Estrogen Receptor-beta/-beta Homodimer (AID 2283357);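 note: active means signal gain over DMSO baseline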
Procedure, shortened: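 Fluorescence intensity, nuclear for agonists and nuclear plus cytoplasmic for antagonists, was quantified by laser scanning cytometry versus vehicle after 8 h treatment. The cells were HEK293T stably carrying ER beta LBD fragment-complementation partners.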

[6] = target: T1, Estrogen receptor (Homo sapiens) + Estrogen receptor beta (Homo sapiens) (UniProt P03372+Q92731); test: OT_ER_ERaERb_0480: Odyssey Thera (OT) 8-hour HEK293T Protein-Complementation Assay for Estrogen Receptor-alpha/-beta Heterodimer (AID 2283352)
Procedure, shortened: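 Compound added to HEK293T cells carrying split-reporter-tagged ER-alpha and ER-beta LBDs, incubated 8 hours, then imaged by laser scanning cytometer. Signal rise in nucleus, or nucleus and cytoplasm, over vehicle was fitted in the positive direction.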

[7] = target: T1, Estrogen receptor (Homo sapiens) + Estrogen receptor beta (Homo sapiens); test: OT_ER_ERaERb_1440: Odyssey Thera (OT) 24-hour HEK293T Protein-Complementation Assay for Estrogen Receptor-alpha/-beta Homodimer (AID 2283356);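 note: heteromer of ER alpha and ER beta binding domains; hits raise reporter fluorescence and both agonists and antagonists give an increase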
Procedure, shortened: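 Stable HEK293T PCA line, ERα LBD 310-547 + ERβ LBD 263-489 fused to reporter fragments; 24 h treatment; fluorescence read by laser scanning cytometry; positive fitting direction relative to DMSO.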

[8] = target: Androgen Receptor/SRC-1 Co-activator, AR (gene 367) (UniProt P10275); test: OT_AR_ARSRC1_0960: Odyssey Thera (OT) 16-hour HEK293T Protein-Complementation Assay for Androgen Receptor/SRC-1 Co-activator (AID 2283353);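 note: actives raise the signal above DMSO so potency reflects increased AR and SRC-1 complex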
Procedure, shortened: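 HEK293T cells stably expressing AR and SRC-1 fused to split Venus YFP fragments via (Gly4Ser)2 linkers were dosed for 16 h. Nuclear/cytoplasmic fluorescence ratio at 488 nm, ≥400 cells per image, fitted for gain of signal versus DMSO.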

[9] = target: Androgen Receptor/SRC-1 Co-activator, AR (gene 367) (UniProt P10275); test: OT_AR_ARSRC1_0480: Odyssey Thera (OT) 8-hour HEK293T Protein-Complementation Assay for Androgen Receptor/SRC-1 Co-activator (AID 2283354);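 note: hits raise the complementation signal above DMSO so AC50 marks enhancers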
Procedure, shortened: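 HEK293T cells stably expressing AR and SRC-1 fused to Venus YFP fragments, imaged 8 h after dosing. Complementation fluorescence scored as nuclear/cytoplasmic ratio at 488 nm in at least 400 cells per image; gain fitted versus DMSO.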

[10] = target: rat Mineralocorticoid Receptor (MR), Nr3c2 (gene 25672) (UniProt P22199); test: NVS_NR_rMR: NovaScreen (NVS) Nuclear Receptor Binding Assay for rat Mineralocorticoid Receptor (MR) (AID 2283355)
Procedure, shortened: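 Cell-free radioligand binding to mineralocorticoid receptor from adrenalectomized rat brain supernatant, scintillation counting after 24 h. Primary screen in duplicate at 25 uM; actives retested in concentration series. Loss of specific binding versus DMSO.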

Measured: AC50

Chain of Bile acid receptor (Homo sapiens) (Q96RI1 whole entry, looked up): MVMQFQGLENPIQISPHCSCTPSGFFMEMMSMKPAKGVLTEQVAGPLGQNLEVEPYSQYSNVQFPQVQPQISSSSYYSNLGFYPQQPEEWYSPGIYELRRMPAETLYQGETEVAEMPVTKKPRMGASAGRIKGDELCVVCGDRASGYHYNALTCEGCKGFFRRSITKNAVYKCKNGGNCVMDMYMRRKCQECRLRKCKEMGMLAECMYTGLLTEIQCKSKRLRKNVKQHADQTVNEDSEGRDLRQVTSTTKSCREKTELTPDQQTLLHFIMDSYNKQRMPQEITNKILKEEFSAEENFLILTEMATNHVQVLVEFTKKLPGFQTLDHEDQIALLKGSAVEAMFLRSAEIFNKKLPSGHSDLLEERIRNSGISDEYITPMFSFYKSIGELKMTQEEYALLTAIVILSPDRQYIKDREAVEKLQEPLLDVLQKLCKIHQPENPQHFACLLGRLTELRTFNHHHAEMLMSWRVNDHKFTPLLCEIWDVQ
Chain of Estrogen receptor beta (Homo sapiens) (Q92731 whole entry, looked up, the tested form may be a part): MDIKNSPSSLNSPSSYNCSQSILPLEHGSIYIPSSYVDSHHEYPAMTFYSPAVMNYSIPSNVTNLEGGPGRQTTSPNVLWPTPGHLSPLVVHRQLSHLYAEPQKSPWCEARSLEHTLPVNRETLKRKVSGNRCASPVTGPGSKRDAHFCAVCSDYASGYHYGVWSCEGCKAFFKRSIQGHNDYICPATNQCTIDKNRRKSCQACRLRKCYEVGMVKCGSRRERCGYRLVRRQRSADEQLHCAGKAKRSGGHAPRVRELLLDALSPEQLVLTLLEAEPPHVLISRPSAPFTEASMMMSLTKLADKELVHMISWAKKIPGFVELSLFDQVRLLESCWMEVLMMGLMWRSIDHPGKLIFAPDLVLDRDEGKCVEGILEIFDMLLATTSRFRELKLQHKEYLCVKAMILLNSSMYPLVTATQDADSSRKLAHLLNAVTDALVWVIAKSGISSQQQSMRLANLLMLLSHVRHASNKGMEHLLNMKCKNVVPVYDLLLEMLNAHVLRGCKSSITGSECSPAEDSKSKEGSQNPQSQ
Chain of Androgen Receptor/SRC-1 Co-activator, AR (gene 367) (P10275 whole entry, looked up, the tested form may be a part): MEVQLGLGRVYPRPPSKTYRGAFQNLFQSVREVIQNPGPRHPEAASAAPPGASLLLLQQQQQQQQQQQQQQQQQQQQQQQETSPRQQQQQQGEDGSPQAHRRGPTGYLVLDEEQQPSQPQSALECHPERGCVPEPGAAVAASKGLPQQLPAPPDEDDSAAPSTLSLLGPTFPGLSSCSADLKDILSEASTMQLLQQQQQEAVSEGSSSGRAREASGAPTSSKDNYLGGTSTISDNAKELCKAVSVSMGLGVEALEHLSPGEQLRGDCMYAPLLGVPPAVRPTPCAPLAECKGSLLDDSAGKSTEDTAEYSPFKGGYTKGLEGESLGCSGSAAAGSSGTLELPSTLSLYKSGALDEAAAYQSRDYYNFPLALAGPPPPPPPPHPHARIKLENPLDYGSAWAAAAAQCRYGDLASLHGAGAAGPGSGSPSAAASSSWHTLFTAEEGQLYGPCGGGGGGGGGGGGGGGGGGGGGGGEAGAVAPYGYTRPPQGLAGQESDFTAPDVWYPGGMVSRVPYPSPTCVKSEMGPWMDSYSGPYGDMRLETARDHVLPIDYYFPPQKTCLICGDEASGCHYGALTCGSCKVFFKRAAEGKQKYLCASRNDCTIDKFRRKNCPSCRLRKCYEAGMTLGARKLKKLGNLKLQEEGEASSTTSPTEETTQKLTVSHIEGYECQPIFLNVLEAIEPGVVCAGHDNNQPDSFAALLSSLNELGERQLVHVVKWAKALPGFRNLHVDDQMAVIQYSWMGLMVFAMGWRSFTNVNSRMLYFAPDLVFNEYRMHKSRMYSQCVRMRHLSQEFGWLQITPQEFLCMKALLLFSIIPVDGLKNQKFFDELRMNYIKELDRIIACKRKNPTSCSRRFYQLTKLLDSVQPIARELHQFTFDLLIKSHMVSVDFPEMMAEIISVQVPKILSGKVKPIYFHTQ
Chain of chimpanzee Androgen Receptor (AR), AR (gene 747460) (O97775 whole entry, looked up): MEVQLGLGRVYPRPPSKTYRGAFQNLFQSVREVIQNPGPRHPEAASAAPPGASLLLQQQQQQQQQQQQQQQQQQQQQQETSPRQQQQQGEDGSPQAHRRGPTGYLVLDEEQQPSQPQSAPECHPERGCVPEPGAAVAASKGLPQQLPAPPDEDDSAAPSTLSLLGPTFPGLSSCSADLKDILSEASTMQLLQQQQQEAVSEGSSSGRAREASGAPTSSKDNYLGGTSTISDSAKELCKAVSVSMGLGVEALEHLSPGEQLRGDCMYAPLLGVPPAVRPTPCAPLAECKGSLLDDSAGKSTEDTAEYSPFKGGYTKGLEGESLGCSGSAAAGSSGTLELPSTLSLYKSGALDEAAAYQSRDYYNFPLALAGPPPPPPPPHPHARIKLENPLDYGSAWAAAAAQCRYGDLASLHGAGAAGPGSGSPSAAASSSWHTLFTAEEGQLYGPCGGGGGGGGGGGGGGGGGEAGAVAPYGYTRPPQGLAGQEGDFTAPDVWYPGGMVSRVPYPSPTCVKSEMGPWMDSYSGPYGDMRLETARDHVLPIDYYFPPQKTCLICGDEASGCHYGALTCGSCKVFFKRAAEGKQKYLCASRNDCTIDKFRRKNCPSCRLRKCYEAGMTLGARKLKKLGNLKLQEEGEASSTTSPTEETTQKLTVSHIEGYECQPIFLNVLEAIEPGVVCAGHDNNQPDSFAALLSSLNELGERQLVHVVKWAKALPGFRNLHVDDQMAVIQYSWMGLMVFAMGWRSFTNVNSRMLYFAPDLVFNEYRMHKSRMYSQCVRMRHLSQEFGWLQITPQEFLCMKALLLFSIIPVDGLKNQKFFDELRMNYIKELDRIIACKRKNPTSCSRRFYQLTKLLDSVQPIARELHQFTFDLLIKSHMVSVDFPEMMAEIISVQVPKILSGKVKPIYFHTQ
T1 sequence (P03372 whole entry, looked up): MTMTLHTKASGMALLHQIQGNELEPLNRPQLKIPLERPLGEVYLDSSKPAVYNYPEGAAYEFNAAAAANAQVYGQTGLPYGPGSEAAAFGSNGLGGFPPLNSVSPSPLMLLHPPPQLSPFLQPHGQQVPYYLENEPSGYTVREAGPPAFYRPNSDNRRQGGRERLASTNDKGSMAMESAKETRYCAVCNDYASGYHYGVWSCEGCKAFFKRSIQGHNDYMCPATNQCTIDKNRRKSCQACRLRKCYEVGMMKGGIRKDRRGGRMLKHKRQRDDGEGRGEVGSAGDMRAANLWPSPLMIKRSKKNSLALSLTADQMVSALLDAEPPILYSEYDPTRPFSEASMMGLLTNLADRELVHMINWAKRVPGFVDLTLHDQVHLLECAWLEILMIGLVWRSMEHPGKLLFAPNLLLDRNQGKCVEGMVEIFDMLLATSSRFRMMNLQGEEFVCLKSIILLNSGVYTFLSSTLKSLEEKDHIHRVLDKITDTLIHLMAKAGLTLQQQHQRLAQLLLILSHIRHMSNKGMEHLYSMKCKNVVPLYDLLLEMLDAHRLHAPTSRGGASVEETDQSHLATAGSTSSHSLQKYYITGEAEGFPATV
T1 sequence (Q92731 whole entry, looked up): as the sequence (Q92731 whole entry, looked up, the tested form may be a part) above
Chain of Estrogen receptor (Homo sapiens) (P03372 whole entry, looked up, the tested form may be a part): as the sequence (P03372 whole entry, looked up) above
Chain of rat Mineralocorticoid Receptor (MR), Nr3c2 (gene 25672) (P22199 whole entry, looked up): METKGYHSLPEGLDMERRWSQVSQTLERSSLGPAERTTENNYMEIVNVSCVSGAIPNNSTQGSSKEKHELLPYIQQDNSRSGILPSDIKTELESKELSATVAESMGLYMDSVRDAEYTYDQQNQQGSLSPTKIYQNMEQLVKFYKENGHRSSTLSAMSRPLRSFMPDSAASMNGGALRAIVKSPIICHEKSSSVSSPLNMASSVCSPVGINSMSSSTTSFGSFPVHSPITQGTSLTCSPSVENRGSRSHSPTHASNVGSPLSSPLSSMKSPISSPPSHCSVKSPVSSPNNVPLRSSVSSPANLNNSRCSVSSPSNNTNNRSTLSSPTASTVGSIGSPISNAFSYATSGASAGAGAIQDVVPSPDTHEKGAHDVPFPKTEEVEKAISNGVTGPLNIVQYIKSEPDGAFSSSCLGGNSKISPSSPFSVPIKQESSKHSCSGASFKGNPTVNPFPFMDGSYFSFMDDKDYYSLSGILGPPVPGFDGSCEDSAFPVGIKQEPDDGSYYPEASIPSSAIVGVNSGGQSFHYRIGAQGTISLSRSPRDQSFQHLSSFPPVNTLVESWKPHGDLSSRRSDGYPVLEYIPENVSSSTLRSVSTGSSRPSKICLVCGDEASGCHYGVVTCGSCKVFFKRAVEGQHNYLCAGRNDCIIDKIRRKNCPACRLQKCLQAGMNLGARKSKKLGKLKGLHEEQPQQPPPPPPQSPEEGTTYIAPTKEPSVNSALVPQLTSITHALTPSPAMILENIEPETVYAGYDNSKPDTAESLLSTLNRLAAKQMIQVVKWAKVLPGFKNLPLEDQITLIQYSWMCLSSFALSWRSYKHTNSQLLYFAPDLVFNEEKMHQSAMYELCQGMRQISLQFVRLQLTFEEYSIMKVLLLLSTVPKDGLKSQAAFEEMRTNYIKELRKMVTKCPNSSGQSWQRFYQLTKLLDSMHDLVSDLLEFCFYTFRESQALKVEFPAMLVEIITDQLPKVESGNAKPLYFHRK

CCN(CC)C(=O)c1cc(S(=O)(=O)Cc2ccccc2)c(N2CCC(c3ccccc3)CC2)cc1N(CC)CCN(C)C
inactive: [2] | [4] | [5]
active: [1] 12.6 µM | [3] 10.1 µM

CN1C(=O)N(c2ccccc2Br)Cc2cnc(Nc3ccc4c(c3)OCC(CO)O4)nc21 (centres undefined)
active: [3] 0.0374 µM
not listed: [8] | [9] | [10]
inactive: all other assays above

OC12N=C(c3ccccc3)SC1Cc1cc(Cl)ccc12 (centres undefined)
inactive: [1] | [2] | [4] | [6] | [7] | [5]

CCOC(=O)O[C@H](C)OC(=O)c1ccc2c(c1)cc(C(=O)NC1CCN(C(C)C)CC1)n2Cc1cc(-c2ccc(Cl)s2)on1
active: [1] 17.8 µM
inactive: [2] | [4] | [7] | [5]

CCCCOC(=O)c1ccc(O)cc1
active: [5] 4.69 µM and 5.25 µM and 5.52 µM
inactive: [1] | [8] | [9]

O=C1CCC(C2CCCCC2)CC1
inactive: [1] | [5]

CCCCCc1ccc(N)cc1
active: [4] 67 µM and 67.6 µM | [6] 46.8 µM and 40 µM and 53.9 µM | [7] 18.9 µM and 27.8 µM and 42.5 µM | [5] 65.3 µM and 55.7 µM and 56.6 µM
inactive: [1] | [2] | [4] | [6] | [7] | [5]

CCCCCCCCN(C)CCCCCCCC
inactive: [2] | [4]

Cc1cc2c(cc1C(F)(F)F)N(C(=O)Nc1ccc(Oc3cccnc3C)nc1)CC2
inactive: [1] | [2] | [4] | [7] | [5]

Clc1cc(Cl)c2c(c1)N=C1CCCCCN1C2
inactive: [2] | [4]

Cc1cc(F)ccc1-c1cc(N2CC[C@@H](O)[C@H]2CO)ncc1N(C)C(=O)C(C)(C)c1cc(C(F)(F)F)cc(C(F)(F)F)c1
active: [8] 15.2 µM | [9] 23.6 µM
not listed: [1] | [10]
inactive: all other assays above

O=C1c2ccccc2C(=O)N1CCc1noc(-c2ccc(CN3CCCCCC3)s2)n1
inactive: [2] | [4]

CCO[Si](CCCNC(N)=O)(OCC)OCC
inactive: [2] | [3] | [4] | [6] | [7] | [5]

NCc1cccc(C2CCN(C(=O)c3ccc(C#Cc4ccccc4F)o3)CC2)c1
active: [1] 32.6 µM | [8] 14.6 µM | [9] 13.3 µM
inactive: [2] | [4] | [5]

O=C(Nc1ccc(Cl)cc1)Nc1ccc(Cl)c(Cl)c1
active: [8] 4.86 µM
not listed: [1] | [10]
inactive: all other assays above

CC(=O)N1CCN(c2ccc(OC[C@H]3CO[C@](Cn4ccnc4)(c4ccc(Cl)cc4Cl)O3)cc2)CC1
active: [3] 20.2 µM
inactive: [2] | [4] | [6] | [5]

Cc1cccc2ccccc12
inactive: [2] | [4]

CCN(Cc1cccnc1)C(=O)c1cccc(Cl)c1[C@]1(C)C(=O)N(Cc2ccc(OC)cc2OC)c2ccc(Cl)cc21
active: [1] 18.3 µM | [8] 2.59 µM
not listed: [3] | [10]
inactive: all other assays above

CCN(Cc1cccc(S(=O)(=O)O)c1)c1ccc(C(=C2C=CC(=[N+](CC)Cc3cccc(S(=O)(=O)O)c3)C=C2)c2ccccc2S(=O)(=O)[O-])cc1
active: [1] 16.1 µM
inactive: [2] | [3] | [6] | [7] | [5]

C[C@]12CC[C@@H]3c4ccc(O)cc4CC[C@H]3[C@@H]1CCC2=O
inactive: [1] | [10]
active: [1] 0.472 µM

Cc1c2ccccc2c(C)c2c1ccc1ccccc12
active: [8] 13.7 µM | [9] 11.6 µM
inactive: [1] | [2] | [4] | [6] | [5]

O=c1[nH]sc2ccccc12
inactive: [2] | [3] | [4] | [7] | [5]

CN(C)c1ccc(C(=C2C=CC(=[N+](C)C)C=C2)c2ccc(N(C)C)cc2)cc1
inactive: [2] | [4] | [7]
active: [1] 17.7 µM | [8] 0.273 µM | [9] 3.28 µM

OCCO
inactive: [2] | [4] | [8] | [9]

O=c1ccc2ccccc2o1
inactive: [2] | [4] | [6] | [7] | [5]
